Shiga toxin inh: A qHTS for Small Molecule Inhibitors of Shiga Toxin. Vero cells, Shiga toxin protein synthesis inhibition reporter. inhibition, % at 38.7 µM. 290,000 tested, 9.2% active. AID 2315, 2010; in the data active = inhibition mostly above about 28%, no sharp cut-off; inactive = mostly below about 43%; note: 0% is about no effect
SARS PLP yeast: qHTS of Yeast-based Assay for SARS-CoV PLP; AID 485353, 2010; S. cerevisiae expressing SARS-CoV PLpro, growth rescue; Potency, µM (doses to about 32.9 µM), without a hit: top-dose activity, positive = growth rescue, actives largely listed as activators; 330,000 tested, 0.19% active; note: potency is the fitted concentration of half-maximal effect; 0% is about no effect; nearly all actives have a fitted effect of over 55% in size
CHX counter: Cycloheximide Counterscreen for Small Molecule Inhibitors of Shiga Toxin; cell reporter, cycloheximide protein synthesis inhibition counterscreen; max response, %; 300,000 tested, 12% active; AID 2314, 2010; in the data active = max response mostly above about 13%, no sharp cut-off; inactive = mostly below about 14%; note: read at 38.3 µM for the half of the compounds with a filed dose; 0% is about no effect
NS1 inh: qHTS Assay for Inhibitors of Influenza NS1 Protein Function; Potency, µM (top dose mostly 46.1 µM), for the others: top-dose activity, positive = more growth; 270,000 tested, 0.4% active; AID 2326, 2010; note: potency is the fitted concentration of half-maximal effect; actives are rising curves; nearly all actives have a fitted effect of over 50% in size
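In this qHTS, NS1 from influenza A is expressed in budding yeast, where it slows growth. Cells are switched from glucose to 2% galactose medium (pH 6.0, -URA), treated with compound, and growth recovery is read at OD600.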
* hit, by the source's call; ? = inconclusive; nt = no result given; + = active, no number. Most compounds without a hit are left out; they make up all but 12% or so of the library. Unless noted, calls come from the whole dose curve.

SMILES | Shiga toxin inh | SARS PLP yeast | CHX counter | NS1 inh
O=C(NNc1ccccn1)c1ccccc1CC[N+](=O)[O-] | 21.8 | -3.3% | 14.2* | nt
COc1cccc(C(=O)Nc2ccc3c(c2)C(=O)N(CCC(=O)O)C3=O)c1 | -9.8 | -1.1% | 11.8 | 11.5%
CN(CC(=O)N1CCN(Cc2ccccc2)CC1)C(=O)Cc1cccc2ccccc12 | nt | -0.1% | nt | nt
Cc1cc(C)nc(NCc2ccc(Cl)cc2)n1 | -17.7 | 0.7% | -0.9 | -9.5%
CCCCOC(=O)Nc1nc2ccc(OC)cc2s1 | 52.9* | 1.3% | 38.0* | 11.0%
CCC1Sc2ccc(S(=O)(=O)CCC(=O)NCc3ccco3)cc2NC1=O (stereo not drawn) | -6.9 | 7.8% | 36.8 | -2.8%
c1ccc2[nH]c(NN=C3CCCCCC3)nc2c1 | 110.4* | 23.8% | 43.8* | nt
COc1cccc(CNC(=O)CSc2nc3ccc(C)cc3[nH]2)c1 | 32.8 | -1.5% | 17.2* | 0.9%
O=C(CSc1ccccc1C(=O)O)c1ccc(Cl)cc1 | 65.0* | 0.8% | 29.6* | -5.8%
COc1ccc(CC(=O)NCc2csc(-c3cccs3)n2)cc1OC | 12.4 | 0.5% | -1.7 | -0.6%
COc1ccc(NC(=O)c2ccc3c(c2)OCO3)cc1Cl | 76.2* | -0.2% | 66.4* | -34.8%
O=[N+]([O-])c1cccc(-c2ncc3ccccn23)c1 | 68.0* | 1.6% | 31.0* | nt
Cc1cc(/C=N/O)c(C)n1-c1cccc(Cl)c1 | 10.0 | 0.6% | -0.7 | 15.5%
COc1cccc(C2CC(c3cccs3)=NN2C(=O)CCC(=O)O)c1OC (stereo not drawn) | 19.4 | 0.2% | 11.3* | ?
Nc1nc(-c2ccc3c(c2)NC(=O)CO3)cs1 | 18.7 | 1.6% | 17.2 | 16.5%
Cc1ccccc1NC(=O)c1sc(NC(=O)C2CC2)nc1C | 21.3 | 3.8% | 11.3* | 13.9%
Clc1ccc(CN=C2Nc3ccccc3CS2)cc1 | 64.1* | -4.3% | 33.7* | -5.2%
CCNc1ccccc(C(=O)/C=C/c2ccc3c(c2)OCO3)c1=O | 54.4 | -12.3% | 23.7* | -2.4%
CC(=O)Nc1ccc(OS(=O)(=O)c2ccccc2C)cc1 | 8.2 | -1.1% | 7.6 | -1.8%
COc1ccc(OC)c(NC(=O)c2nc3ccccc3s2)c1 | 44.3 | 0.9% | 31.4* | nt
CCc1ccc(NC(=O)CC2C(=O)N(c3cccc(C)c3)C(=O)N2C2CC2)cc1 (stereo not drawn) | -6.3 | -0.8% | -1.9 | -10.3%
O=C(Nc1ccccc1C(=O)O)c1ccc(NC(=O)C2CC2)cc1 | -18.2 | -1.9% | 1.1 | -5.4%
N#C/C(=C\C=C\c1ccccc1)C(=O)N1CCCC1 | 70.4* | -6.4% | 21.7* | 3.1%
COc1ccc(NC(=O)Cn2nc(Cc3cccnc3)c3ccccc3c2=O)c(OC)c1 | 29.4 | 1.5% | 5.1 | 0.0%
O=C(NC(=S)Nc1nc2ccc(F)cc2s1)c1ccco1 | 90.2* | 2.7% | 32.4* | nt
SMILES | Shiga toxin inh | SARS PLP yeast | CHX counter | NS1 inh
OCCNc1ncnc2nc[nH]c12 | nt | nt | nt | 12.8%
COc1ccccc1OC(=O)c1cc2ccccc2oc1=O | 18.0 | -6.8% | 0.4 | -26.3%
O=C(CCNc1ccccc1)c1ccc2c(c1)OCO2 | 71.5* | -13.9% | 62.9* | -80.8%
COc1ccc(-c2cn3cccnc3n2)cc1NC(=O)C(C)C | 12.2 | 8.4% | 6.8 | 2.4%
CCOC(=O)c1ccc(N2C(=O)c3n[nH]c(C)c3C2c2ccco2)cc1 (stereo not drawn) | -6.4 | -1.1% | 5.9 | -16.2%
Cc1ccnc(NS(=O)(=O)c2ccc(NC(=O)c3cc(=O)c4ccccc4o3)cc2)n1 | -1.9 | 3.3% | -2.2 | 12.4%
COC(=O)Cc1csc(Nc2ccccc2Cl)n1 | 51.7* | -51.6% | 35.8* | -43.7%
CC(=O)c1ccc(Nc2c3ccccc3cc3occc23)cc1 | -6.3 | nt | 8.6 | nt
Oc1cccc2c(NC(=S)Nc3ccc(OC(F)F)cc3)cccc12 | 88.4* | -9.6% | 74.1* | 19.9%
CCOC(=O)N1CCN(C(=O)CCCOc2ccccc2)CC1 | 112.9* | 0.4% | 28.8* | -2.3%
COc1ccc(CCNC(=O)CC(Cc2ccc(C)cc2)C(=O)O)cc1OC (stereo not drawn) | -5.4 | -0.4% | -3.4 | 3.6%
COc1ccc(/C=C(\NC(=O)c2ccco2)C(=O)NC(Cc2ccccc2)C(=O)O)cc1 (stereo not drawn) | -16.6 | -1.1% | -2.2 | -8.8%
CCCCC(=O)Nc1ccc2c(c1)nc(CCNC(=O)c1ccco1)n2C | 15.1 | -1.0% | 15.5* | -3.4%
CCc1ccc(-c2csc(NC(=O)COC(=O)CCc3nc4ccccc4s3)n2)cc1 | 53.3* | 21.4% | 47.9* | -4.4%
Cc1ccc(/C=N/c2sc3c(c2C#N)CCCCC3)o1 | 6.4 | 3.0% | -1.8 | -13.1%
O=S(=O)(NCC1(N2CCOCC2)CCCCC1)c1ccc(Cl)cc1C(F)(F)F | -38.6 | 2.0% | -5.6 | -2.0%
C(=C\c1ccccc1)/C=N/Nc1nncc(-c2ccccc2)n1 | -4.8 | 9.4% | 9.0 | 1.4%
Cc1sc2ncnc(Sc3ccccc3C(=O)O)c2c1C | 1.2 | -0.9% | -2.4 | nt
COc1ccc(C2/C(=C(/O)c3ccccc3)C(=O)C(=O)N2C)cc1OC (stereo not drawn) | 26.7* | 10.7% | 14.1* | 24.8%
O=C(CCc1ccccc1)NCCSc1ccccc1 | 94.5* | -0.3% | 30.6* | nt
O=C(NCCSc1ccccc1)c1ccc(Br)cc1 | 81.3* | -23.6% | 48.0* | -25.5%
O=C(Nc1cccnc1)c1cc(-c2ccc(F)cc2)on1 | 92.3* | -1.0% | 53.4* | nt
CN(CC(=O)NCC1CCCCC1)S(=O)(=O)c1ccc(Cl)cc1 | -1.9 | 0.2% | -5.4 | -7.3%
CC1(C)CNc2cc([N+](=O)[O-])ccc2S1 | 58.1* | -2.3% | 39.3* | -6.1%
O=[N+]([O-])c1ccccc1N/N=C1\CC2CC=CC12 (stereo not drawn) | 108.3* | -0.6% | 30.7* | nt
SMILES | Shiga toxin inh | SARS PLP yeast | CHX counter | NS1 inh
COc1ccc(OC)c(/C=N/Nc2nc(C)cc(=O)[nH]2)c1 | 9.8 | -1.6% | 4.6 | -1.1%
CN(C)c1ccc(-c2c(-c3ccc4c(c3)OCO4)noc2-c2ccsc2)cn1 | 40.1* | -13.0% | 28.1* | -10.8%
COc1cc(C2NC(=O)NC(O)(C(F)(F)F)C2C(=O)c2cccs2)ccc1O (stereo not drawn) | 87.0* | 3.9% | 33.5* | 2.2%
Cc1cc(Nc2ncc(Cl)cc2Cl)n[nH]1 | 74.2 | -1.5% | 14.7* | -12.4%
CCCC(=O)N1CCN(c2ccc(NC(=O)c3cc4ccccc4o3)cc2)CC1 | 2.7 | -1.7% | -3.4 | -35.5%
CCC(=O)Nc1nnc(SCc2ccccc2F)s1 | 78.8* | -1.8% | 14.8 | nt
CC(=NNC(=O)c1cccc(S(=O)(=O)N2CCCC2)c1)c1ccccc1 | nt | 0.5% | nt | nt
O=C(NNC(=O)c1ccccc1O)c1ccc(Cl)cc1 | 47.9* | 4.6% | 32.9* | -10.5%
C=CCN(Cc1cn(C)nc1-c1cccc(Cl)c1)C1CCS(=O)(=O)C1 (stereo not drawn) | -11.5 | 0.8% | 1.1 | -0.3%
FC(F)Oc1ccc(NC(=S)Nn2cnnc2)cc1 | -5.0 | 4.0% | -0.4 | nt
CCOC(=O)Cc1csc(NC(=O)c2sc3nc4c(C)cc(C)cc4cc3c2N)n1 | 11.9 | -5.2% | 19.6* | ?
NC(=O)CC[C@@H]1NC(=O)C(Cc2ccc(O)cc2)NC(=O)c2cc([N+](=O)[O-])cc(F)c2NCCC[C@@H](C(N)=O)NC1=O (stereo partly drawn) | 3.5 | -5.2% | -1.0 | -16.8%
OC(C#CCN1CCOCC1)c1cccs1 (stereo not drawn) | -5.7 | 8.5% | 36.9* | 5.3%
Cc1ccc(C(=O)NNC(=O)c2cccc(Br)c2)cc1 | 10.7 | -1.8% | 9.0 | -5.5%
CCOC(=O)C1C(=O)C=C(Nc2ccccc2F)CC1c1ccccc1 (stereo not drawn) | 53.5* | 8.3% | 46.4* | -9.6%
CCOc1ccccc1C(=O)Nc1nccs1 | 31.2 | 1.7% | -2.2 | -27.8%

Bioassay records deposited in PubChem BioAssay by National Center for Advancing Translational Sciences (NCATS).
